# Screening results as filed in PubChem BioAssay.
# MITF inh: MITF inhibitors, primary screen, biochemical, AlphaScreen, human; 650,000 compounds, 0.91% hits; AID 1259374, 2018; AlphaScreen MITF homodimerization, bead proximity signal; inhibition, % at 2.6 µM; Microphthalmia-associated transcription factor (Homo sapiens), O75030; in the data active = inhibition above about 50%;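 note: 0% = vehicle wells with protein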
# TEAD-YAP inh: TEAD-YAP interaction inhibition, primary screen, TEAD-YAP interaction inhibitor project, luminescence, HEK-TIYL cells | TEAD-Gal4/YAP UAS-luciferase luminescence | inhibition, % at 9.12 µM | 640,000 compounds, 1.4% hits | AID 1259422, 2018; in the data active = inhibition above about 32%;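 note: 0% = median of test compound wells and 100% = reference inhibitor wells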
# GPR151 activ: activators of human GPR151, primary screen, cell-based, PathHunter beta-arrestin, luminescence; G-protein coupled receptor 151 (Homo sapiens), Q8TDV0; PathHunter beta-arrestin GPR151 cells; activation, % at 11.2 µM; 650,000 compounds, 1% hits; in the data active = activation above about 4.9%;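 note: 0% = median of compound wells and 100% = cells with positive control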
# Target sequence (Q8TDV0 whole entry, looked up): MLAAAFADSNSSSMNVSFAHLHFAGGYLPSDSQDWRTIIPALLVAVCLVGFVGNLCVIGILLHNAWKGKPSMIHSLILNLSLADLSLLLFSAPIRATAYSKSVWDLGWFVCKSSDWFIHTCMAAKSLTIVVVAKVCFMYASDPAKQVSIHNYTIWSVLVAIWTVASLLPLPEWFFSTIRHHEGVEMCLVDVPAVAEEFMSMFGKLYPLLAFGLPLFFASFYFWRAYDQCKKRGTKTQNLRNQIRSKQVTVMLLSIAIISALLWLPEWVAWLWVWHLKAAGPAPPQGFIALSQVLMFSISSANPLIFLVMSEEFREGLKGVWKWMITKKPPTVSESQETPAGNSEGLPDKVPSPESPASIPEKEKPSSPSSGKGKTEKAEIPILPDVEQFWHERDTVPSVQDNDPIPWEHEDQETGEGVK
# FBW7 act: FBW7 E3 ligase activators, primary screen, biochemical, AlphaScreen, human. 650,000 compounds, 0.13% hits. AlphaScreen FBW7–phospho-cyclin E peptide binding, activator screen. AID 1259310, 2017. normalized activity (activation), % at 26.1 µM. F-box/WD repeat-containing protein 7 (Homo sapiens), Q969H0; in the data active = normalized activity above about 1.9%;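 note: purified mutant Fbw7 with reduced substrate affinity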
# Numbers without * were called inactive; . = no result shown. Shown are actives, neighbours in structure and some others; about 3.5% of the full set was active somewhere.
SMILES,MITF inh,TEAD-YAP inh,GPR151 activ,FBW7 act
CNc1nc(-c2cc(C)n(Cc3cccs3)c2C)cs1,15,3,-1,0
Cc1nonc1C(=O)NCC1Cc2c(F)ccc(-c3ccc(C(=O)C4CC4)cc3)c2O1 (stereo not drawn),-14,63*,-1,0
COc1ccccc1-c1ccc(=O)n(CC(=O)Nc2ccc(C(=O)N3CCCC3)cc2)n1,4,-3,-1,4.1*
Nc1nc(NCCOc2ccccc2)cc(-c2csc3ccccc23)n1,0,42*,1,0
COc1cc(SC)ccc1C(=O)N1CCN(c2ccccc2OC)CC1,18,56*,0,1
COCCn1c(=O)[nH]c2cc(C(=O)Nc3ccc(Oc4ccccc4)cc3)ccc2c1=O,-4,11,-1,0
Cn1cc(CNc2nncc(-c3ccc(Cl)cc3)n2)cn1,6,1,1,0
CCN(CC)C(=O)C1CCCN(Cc2ccc(C)cc2)C1 (stereo not drawn),34,13,2,0
COc1ccccc1C(=O)Nc1cccc(N2CCC(NCC3CCOCC3)CC2)c1,6,6,-1,0
CCC(Sc1nc2ccccc2c(=O)n1NC(=O)c1ccc(OC)cc1)C(=O)NCc1cccnc1 (stereo not drawn),-5,79*,1,0
CC(C)n1cnc2c(NCc3nc4ccccc4[nH]3)nc(Nc3cccnc3)nc21,9,86*,-2,0
COc1ccc([C@@H]2C[C@H]3CN(C4Cc5ccccc5C4)C(=O)[C@]34CCCN24)c(OC)c1OC,4,-2,3,0
Clc1ccc(-n2ncc3c(Nc4ccc(Br)cc4)ncnc32)cc1,-2,42*,1,0
Oc1ccc(CCNc2nc(Nc3ccccn3)nc3c2ncn3-c2ccsc2)cc1,12,46*,-1,0
COc1ccc2cc3c(N)nn(C(=O)c4cccc(F)c4)c3nc2c1,8,29,0,0
Cc1[nH]c2ccccc2c1C(=O)COC(=O)CNC(=O)c1ccc(Br)o1,-11,-1,4,0
CCOc1cc(N2CCOCC2)c(OCC)cc1N=Cc1ccc([N+](=O)[O-])o1,30,6,0,0
Nc1nc(NCc2cccc(C(F)(F)F)c2)cc(-c2csc3ccccc23)n1,9,53*,-1,0
O=C(O)c1ccc2c(c1)C1C=CCC1C(c1ccccc1)N2 (stereo not drawn),59*,4,1,-1
CCC(CC)NCC(=O)NCc1ccc(C(=O)OC)cc1,30,16,1,0
COc1ccc(-c2nc(NCCCN3CCCC3=O)c3ncn(-c4ccsc4)c3n2)cn1,-4,49*,0,0
COc1ccc(Cc2nnc(N/N=C/c3cc([N+](=O)[O-])ccc3O)[nH]c2=O)cc1OC,115*,-2,2,0
O=C(CN1C(=O)COc2cc(S(=O)(=O)N3CCCCC3)ccc21)NC1CCCCCC1,7,6,1,0
Cc1ccc(C2CC(=O)N3C(=C2C#N)SCC3(O)c2ccc(F)cc2)cc1 (stereo not drawn),-7,-10,0,0
Cc1cccc(-n2c(C)nc3cc(C(=O)O)ccc32)c1,5,-3,0,0
SMILES,MITF inh,TEAD-YAP inh,GPR151 activ,FBW7 act
CC(C)(C)n1nc2c(c1NC(=O)c1cc(Cl)ccc1Cl)CSC2,4,3,-1,0
COc1cc(-c2cnc3c(NCc4cccnc4)nccn23)cc(OC)c1OC,-9,39*,0,0
C=CCOc1ccccc1CN1CCc2nnc(CNC(=O)C3CCCN(C)C3)n2CC1 (stereo not drawn),10,1,-1,0
COc1ccc(-n2c(=S)[nH]c3cc(C(=O)Nc4ccc(F)cc4)ccc3c2=O)c(OC)c1,3,71*,2,0
COc1cc(C(=O)/C=C/Nc2ccccc2C(N)=O)cc(OC)c1OC,6,38*,-1,1
CCCc1nc2ccccc2n1CC(=O)O,11,7,-1,0
CCCCNC(=O)/C(=C/c1ccco1)NC(=O)c1ccc(I)cc1,14,15,1,0
Cc1cccc(CCNS(=O)(=O)c2c(C)n[nH]c2C)c1,-4,-3,-1,0
O=C(NCC1CCCN(S(=O)(=O)/C=C/c2ccccc2)C1)c1cc2ccccc2[nH]1 (stereo not drawn),-14,4,-1,0
COCc1cc(CN2CCC(C)CC2)c(O)c2ncccc12,104*,65*,0,-1
CN(C(=O)c1cc(COc2cccc3cnccc23)on1)C1CCCCC1,-9,43*,-1,0
COc1ccc2nc(C)cc(Nc3ccc(N4CCN(C)CC4)cc3)c2c1,4,77*,-1,0
COc1ccc(Cl)cc1C(=O)N1CCN(c2ccccc2F)CC1,0,34*,4,0
O=S(=O)(NCc1ccncc1)c1cccc(Cl)c1Cl,17,35*,-1,0
COc1ccc(N2CCN(Cc3cc(OC)c(O)c([N+](=O)[O-])c3)CC2)cc1,72*,-9,0,0
CCn1cnc2sc(C(=O)Nc3nc4ccc(Br)cc4s3)c(C)c2c1=O,-10,40*,1,0
Cc1ccc(CN2CCN(/N=C\c3ccccc3OCC(=O)O)CC2)cc1,0,-4,0,0
COc1ccc(C(NC(=O)c2ccccc2)c2ccc3cccnc3c2O)cc1 (stereo not drawn),46,38*,-1,-1
CCC(C)C1(c2ccccc2)SC(NC(C)=O)=NN1C(C)=O (stereo not drawn),9,38*,-1,0
Nc1cc(S(=O)(=O)O)c(O)c2c1C(=O)c1c(O)c(S(=O)(=O)O)cc(N)c1C2=O,61*,17,-3,-1
COC(=O)c1sc(N)c(C(=O)OC)c1COC(=O)c1c(C)noc1C,9,46*,-1,0
COc1cc(Nc2nc(N)c3ncn(C(C)C)c3n2)cc(OC)c1OC,16,-50,0,0
C=C(C)CCC(C)N1CCC(Oc2cccc(C(=O)NCCOC)c2)CC1 (stereo not drawn),4,3,-1,0
O=C1C2CC2C(=O)N1CCn1cnc(Cl)c1Cl (stereo not drawn),11,0,0,0
O=C(O)c1cc(-c2ccc3c(c2)OCO3)nc2cc3c(cc12)OCCO3,16,32*,0,0
SMILES,MITF inh,TEAD-YAP inh,GPR151 activ,FBW7 act
COC(=O)c1cc(-c2ccc(OC)cc2)no1,-3,-5,3,1.9*
O=C1CSC(=O)N1Cc1c(Cl)cccc1Cl,19,14,0,2.2*
COc1ccc(CCNc2nc(-c3ccc(C(N)=O)cc3)nc3c2ncn3C2CCCCC2)cc1,-1,9,-1,0
CC1CCCCC1NC(=O)CNC(=S)N(Cc1cccs1)C1CCCCC1 (stereo not drawn),-15,-14,0,0
COC(=O)C1=CN(C)C=C(C(=O)OC)C1c1ccc(OC)c(OCc2ccccc2)c1,-4,-4,-1,0
Cc1cc(C(=O)N/N=C/c2cc(Br)cc([N+](=O)[O-])c2O)n[nH]1,27,-1,2,-1
CCNC(=S)NNC(=O)Cn1c(-c2ccc(C)cc2)csc1=S,0,6,-1,0
CC(=O)c1ccc(NC(=O)Nc2ccc(NS(=O)(=O)c3ccc(C)cc3)cc2)cc1,15,13,0,0
Cc1ccc(C(=O)NC(Nc2ccccc2C)C(=O)c2ccccc2)cc1 (stereo not drawn),5,-11,0,0
